# Screening data (PubChem)
# Rows were chosen to be rich in hits. Some 3.2% of all compounds tested hit in one or more screens of this group.
# CRE Fsk mod: modulators of forskolin-stimulated CRE signaling in CHO cells. CHO CRE-bla reporter (cAMP response element driving beta-lactamase), forskolin EC10, beta-lactamase ratio. Potency, µM (doses to about 38.2 µM), inactives show top-dose activity change, negative = inhibition, actives largely listed as activators. actives 2.5% (n = 71,000); active = well fitted activation curve with a large enough effect in the signal ratio, with a control signal flat, not every such curve was filed as active; inconclusive = small, poorly fitted or top-dose-only effect, or effect the other way, or a change in a side signal; the % refers to the signal ratio; note: % of control where 0% means no effect
#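 The 460nm/530nm emission ratio after CCF4 loading defined %Activity, from which AC50 values were obtained. CRE-bla CHO cells received compound dilution series together with an EC10 level of NKH 477 for 3 hours at 37 degrees Celsius.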
# 15-hLO-2 inh: 15-hLO-2 (ALOX15B) enzyme inhibition. Potency, µM (series often up to 57.1 µM), for the others: at the highest dose activity change, negative = inhibition, actives largely listed as inhibitors. purified 15hLO-2, xylenol orange hydroperoxide absorbance. actives 0.56% (n = 110,000). O15296; note: % is set by controls: 0 for no effect and ±100 for the full control effect; nearly all actives have a fitted effect of over 60% in size
#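 Screening format was qHTS against 50 nM purified 15hLO-2 in Hepes pH 7.5 with detergent. Activity follows hydroperoxide formation from 45 uM arachidonic acid, measured as 573:405 nm absorbance ratio of the ferric-xylenol orange complex.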
# 15-hLO inh: blocks human 15-lipoxygenase activity; P16050; purified 15hLO-1, xylenol orange hydroperoxide absorbance; Potency, µM (top dose mostly 57.1 µM), without a hit: at the highest dose activity change, negative = inhibition, hits mostly inhibitors; actives 1.4% (n = 74,000); AID 887; note: % is set by controls: 0 for no effect and ±100 for the full control effect; nearly all actives have a fitted effect of over 55% in size
# Target sequence (P16050 whole entry, looked up): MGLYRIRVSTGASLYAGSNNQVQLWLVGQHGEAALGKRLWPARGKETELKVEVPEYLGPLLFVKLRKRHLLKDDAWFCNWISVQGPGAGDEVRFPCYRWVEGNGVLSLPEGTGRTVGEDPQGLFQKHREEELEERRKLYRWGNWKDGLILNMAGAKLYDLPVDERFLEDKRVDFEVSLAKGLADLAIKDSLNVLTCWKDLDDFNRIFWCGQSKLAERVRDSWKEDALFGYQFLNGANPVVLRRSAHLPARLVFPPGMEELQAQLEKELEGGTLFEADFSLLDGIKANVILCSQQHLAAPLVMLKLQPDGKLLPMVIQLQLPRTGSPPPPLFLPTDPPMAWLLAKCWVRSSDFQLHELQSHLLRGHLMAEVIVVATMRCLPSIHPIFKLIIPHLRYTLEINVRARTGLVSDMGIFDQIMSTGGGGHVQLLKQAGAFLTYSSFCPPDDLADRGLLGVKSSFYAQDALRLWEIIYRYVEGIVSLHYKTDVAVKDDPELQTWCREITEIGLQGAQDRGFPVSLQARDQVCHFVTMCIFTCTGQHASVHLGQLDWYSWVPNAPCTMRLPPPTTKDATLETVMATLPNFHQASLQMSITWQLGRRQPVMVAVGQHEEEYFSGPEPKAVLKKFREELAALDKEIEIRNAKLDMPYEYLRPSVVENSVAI
#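 Readout: Fe(III)-xylenol orange absorbance, 573-to-405 nm ratio as reaction progress. Enzyme 40 nM purified human 15hLO-1, substrate 50 uM arachidonic acid, 6 min RT after 15 min compound preincubation; Hepes pH 7.5 buffer with Triton X-100.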
# ERK AVP block: inhibitors of vasopressin-stimulated ERK signaling pathway; HEK293-V1b, vasopressin-stimulated pERK AlphaScreen; actives 0.99% (n = 72,000); Potency, µM (titrated, usually from 57.5 µM), inactives show top-dose activity, negative = inhibition, actives largely listed as inhibitors; note: % is set by controls: 0 for no effect and ±100 for the full control effect; nearly all actives have a fitted effect of over 55% in size
#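 Overnight-seeded V1b-HEK293 cells in 1% FBS got compound, then vasopressin (25 nM final, 5 min, 37C), then lysis buffer. AlphaScreen detection of phospho-ERK; activity normalized to basal and full-stimulation controls.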
# * hit, by the source's call; ? = inconclusive; . = not tested or not shown; ! = not active in a repeat; [ ] = remark or other dose. Unless noted, calls come from the whole dose curve; as a rule, active = well fitted inhibition curve with a large enough effect; inconclusive = small, poorly fitted or top-dose-only effect; inactive = no such curve, though single readings can be large or run the other way. Potency is the fitted concentration of half-maximal effect.
SMILES,CRE Fsk mod,15-hLO-2 inh,15-hLO inh,ERK AVP block
Cc1ccc(-c2nn(C)c(=O)c3ccccc23)cc1S(=O)(=O)NCCO,10µM*,-1%,4%,?
COc1cccc(Cn2c(=O)c(CCc3ccccc3)nc3cnc(OC)nc32)c1,13µM*,-2%,-1%,8%
CCCCCCN(C(=O)CCCCCN1C(=O)NC(c2ccc(-c3ccccc3)cc2)C(C(=O)OCc2ccccc2)=C1C)C(C(=O)NCCCC)c1ccc(O)c(C(=O)OC)c1 (configuration not stated),0%,-1%,-6%,4%
CCOC(=O)c1c(C)n(C)c2ccc(OCC(O)CN3C(=O)c4ccccc4S3(=O)=O)cc12 (configuration not stated),2µM*,-6%,1%,?
CCn1c(CSc2nc(C)cs2)nc2cc(S(=O)(=O)N(C)C)ccc21,9%,-9%,3%,6%
CC(=O)N1CCC2(CCCN(c3ccccn3)C2)CC1,-3%,-2%,-12%,16%
COc1ccc(CNC(=O)CS(=O)Cc2nc(-c3ccccc3C)oc2C)cc1 (configuration not stated),-10%,1%,2%,20µM*
NC(=O)c1sc2nc(N3CCCCC3)c3c(c2c1N)CCCC3,1.3µM*,-5%,-25%[11.4 µM],-22%
COc1ccc(-c2nc3cnc(OC)nc3n(Cc3cccc(OC)c3)c2=O)cc1,2.5µM*,2%,-4%,16%
COc1ccc(CNc2nc(-c3ccccc3OC)nc3ccccc23)c(OC)c1,10µM*,14%,-26%,-14%
O=C(Nc1ccccn1)c1ccco1,.,-10%,.,.
CCn1nc(NC(=O)c2ccncc2)c2cc3cccc(C)c3nc21,5µM*,-13%,-6%,-10%
O=C(NCCN1CCCCC1)c1ccc(-n2c(=O)c(=O)[nH]c3ccccc32)cc1,.,.,-5%,.
O=C(c1ccncc1)N1CCC2(CCCN(Cc3nccs3)C2)CC1,0%,21%,0.2µM*,1%
N=C(N)c1ccc(-c2ccc(-c3ccc(C(=N)N)cc3)o2)cc1,?,13%[11.4 µM],12%[11.4 µM],-4%[11.5 µM]
COc1ccc(Oc2ncc3nc(CCc4ccccc4)c(=O)n(C4CC4)c3n2)cc1,4%,-1%,-11%,8%
CC(C)C1=CC2=CC[C@@H]3[C@@](C)(C(=O)O)CCC[C@]3(C)C2CC1 (some centres not stated),.,0%,7.9µM*,-6%
Cc1nc(CSc2nc3[nH]ncc3c(=O)n2-c2ccccc2)cs1,?,-2%,1%,-7%
COc1cccc(-c2cc(NCc3ccccc3OC)ncn2)c1,?,8%,4%,-25%
CC(C)(CCc1nc2ccccc2[nH]1)C(=O)O,-1%[7.6 µM],0%[11.4 µM],6%[11.4 µM],-1%[11.5 µM]
Cc1nc2ccccc2c2oc(C(=O)NCCCN3CCCC3=O)cc12,?,.,7%,?
CCOC(=O)NC1(NC2CCCCC2)Oc2ccccc2O1,?,-20%,25µM*,-7%
O=C1c2ccccc2C(=O)c2c(O)c(O)cc(O)c21,.,-8%,5µM*,32µM*
O=c1cnc2cncnc2n1Cc1ccccc1,?,-7%,6%,-22%
COCCNC(=O)c1cc(-c2ccc(OC)c(OC)c2)on1,23%,-1%,0%,0%
SMILES,CRE Fsk mod,15-hLO-2 inh,15-hLO inh,ERK AVP block
COCCN1C(=O)c2ccccc2C(C(=O)NCCCN2CCCC2=O)C1c1c[nH]c2ccccc12 (configuration not stated),11%,.,25µM*,7%
CC(C)[N+]1(C)[C@@H]2CC[C@H]1CC(OC(=O)[C@@H](CO)c1ccccc1)C2 (some centres not stated),2%,13%,7%[25.6 µM],10%
CCC(C)c1ccc(O)c(N)c1 (configuration not stated),-5%,?,13µM*,-17%
CC(C)(C)c1ccc(S(=O)(=O)N2CCN(CCC#N)CC2)cc1,10%,-3%,1%,27%
CCCCCCCCCCCCC/C=C/[C@@H](O)[C@@H](N)COP(=O)(O)O,.,-8%[0.0915 µM],.,.
O=C1c2c(O)ccc(O)c2C(=O)c2c(NCCNCCO)ccc(NCCNCCO)c21,5%[17.1 µM],44%,9%,13µM*!
Cc1csc(NC(=O)CCCSc2nc3ccccc3s2)n1,?,41%,-15%,16µM*
COCCCNC(=O)c1c(N)n(-c2ccc(S(N)(=O)=O)cc2)c2nc3ccccc3nc12,.,-9%,.,.
CCn1nc(NC(=O)c2ccncc2)c2cc3ccccc3nc21,6.3µM*,-7%,-19%,-24%
CCc1cccc(NC(=O)Nc2cccs2)c1,-12%,-25%,13µM*,-22%
OCCNc1nc(-c2cccnc2)nc2ccccc12,4µM*,9%,3%,-27%
CCN(CC)CCCC(C)n1c(-c2ccccc2)nc2c(NCCO)nc(C)nc21 (configuration not stated),?,18%,-16%,8%
COc1cccc(-c2cc(C(=O)N/N=C/c3ccccc3O)[nH]n2)c1,.,.,9%,.
O=C(Nc1cccc(F)c1)N1CCC2(CCNCC2)CC1,0%,1%,2%,0%
Nc1nc(Nc2ccccc2)nc2c1ncn2[C@@H]1O[C@@H](CO)[C@H](O)[C@H]1O,-2%,2%,-5%[25.6 µM],-12%
CCc1ccc2oc(-c3cccc(NC(=O)c4cccnc4)c3)nc2c1,-7%,17%,6%,25µM*
CCn1c(=O)cc(OCC(=O)N2CCN(C(=O)c3ccco3)CC2)c2ccccc21,?,-2%,1%,35%
C[C@H](C(=O)c1ccncc1)c1ccccn1,0%[7.6 µM],-4%[11.4 µM],14%[11.4 µM],-2%[11.5 µM]
O=C(N/N=C\c1ccccc1O)c1ccccc1O,?,13%,-17%[25.6 µM],?
COc1ccccc1CNc1cc(-c2cccc(NS(C)(=O)=O)c2)ncn1,?,-1%,-30%,?
O=C(c1ccccc1)N1CCN(c2ccc(NCc3ccc4c(c3)OCO4)cc2)CC1,-12%,20µM*,25µM*,20µM*
COc1ccc(CNc2nc(-c3cccnc3)nc3ccccc23)c(OC)c1,3.2µM*,59%,-1%,-20%
CCC(O)CNc1nc(-n2nc(C)cc2C)nc2sc3c(c12)CCCC3 (configuration not stated),0.79µM*,25%,18%,-4%
CS(=O)(=O)Nc1cccc(-c2nc(NCc3cccs3)c3ccccc3n2)c1,?,-1%,?,?
CC(C)(N=NC(C)(C)C1=NCCN1)C1=NCCN1,3%[7.6 µM],11%[11.4 µM],2%[11.4 µM],-7%[11.5 µM]
CCCC(=O)O[C@]1(C(=O)CO)CCC2[C@@H]3CCC4=CC(=O)CC[C@]4(C)C3C(O)C[C@]21C (some centres not stated),.,4%,-3%,?
CCc1nc(SCC(=O)N2CCN(C(=O)c3ccco3)CC2)c2c3c(sc2n1)CCCC3,12%,-7%,-12%,20µM*
Cc1nc2oc3c(NCC4CCCO4)ncnc3c2c2c1COC(C)(C)C2 (configuration not stated),?,2%,0%,?
c1coc(CNc2nc3sc4c(c3c3ncnn23)CCCC4)c1,6.3µM*,6%,-13%,-29%
c1ccc2c(-n3ccnc3)nc(-c3ccoc3)nc2c1,3.2µM*,8%,-5%,-20%
